Several values for one entry are separate records, joined by “and”; a condition that tells them apart may be missing. Equal entries are not always repeated. Inconclusive results are not listed. Activity calls are given as the source filed them. Calls come from the whole dose curve; as a rule, active = well fitted curve in the direction sought with a large enough effect; inconclusive = small, poorly fitted or top-dose-only effect, or another doubt; inactive = no such curve, though single readings can be large; an effect the other way counts as inactive or inconclusive.
Tests used:
[1] = molecular target: Cytochrome P450 3A7 (Homo sapiens) (UniProt P24462); experiment: Cytochrome P450 family 3 subfamily A member 7 (CYP3A7) small molecule antagonists: luciferase biochemical qHTS assay (AID 1963596); note: % is set by controls: 0 for no effect and ±100 for the full control effect; nearly all actives have a fitted effect of over 40% in size
Outline: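 Enzyme-substrate mix + cpd (DMSO), 10 min RT; + NADPH regen system, 1 h RT; + luciferin detection reagent, 20 min RT; luminescence read. Proluciferin substrate, P450-Glo format, 1536-well qHTS.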

[2] = Viability qHTS for spleen associated tyrosine kinase inhibitor (SYKi) naive MV4-11 cells (AID 1963823); note: nearly all actives have a fitted effect of over 40% in size; note: potency is the fitted concentration of half-maximal effect
Outline: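 SYKi-naive MV4-11 AML cells, 500 per well, were exposed to library compounds for 72 hr at 37 C, 5% CO2. Viability was then read by CellTiter-Glo luminescence after 10 min at room temperature.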

[3] = Cellular viability qHTS for adrenocortical cancer (ACC) cell line SW-13 (AID 1963989); details: SW-13 ACC cells viability, CellTiter-Glo, 48 h; activity (max response): stronger effect = lower value;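 note: cells grown in serum-free medium with ITS supplement; % is set by controls: 0 for no effect and ±100 for the full control effect; nearly all actives have a fitted effect of over 65% in size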
Outline: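 48 h treatment, SW-13 in ITS/DMEM serum-free; doses up to 46 uM; readout CellTiter-Glo luminescence; curve fit four-parameter logistic.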

[4] = Cellular viability qHTS for adrenocortical cancer (ACC) cell line NCI-H295R (AID 1963990); note: nearly all actives have a fitted effect of over 60% in size; note: potency is the fitted concentration of half-maximal effect
Outline: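 Compound titrations (up to 46 uM final) are applied to NCI-H295R cultures for 48 h at 37C. Viable cell number is estimated by CellTiter-Glo signal, normalised to DMSO and doxorubicin controls.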

[5] = Viability qHTS for spleen associated tyrosine kinase inhibitor (SYKi) drug resistant MV4-11 cells (AID 1963824); note: nearly all actives have a fitted effect of over 35% in size; note: potency is the fitted concentration of half-maximal effect
Outline: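 SYK-inhibitor-resistant MV4-11 AML cells were seeded at 500 per well onto compound and cultured 72 hours (37 °C, 5% CO2). CellTiter-Glo was then added, and after 10 min at room temperature, luminescence gave viability.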

Chain of Cytochrome P450 3A7 (Homo sapiens) (P24462 whole entry, looked up): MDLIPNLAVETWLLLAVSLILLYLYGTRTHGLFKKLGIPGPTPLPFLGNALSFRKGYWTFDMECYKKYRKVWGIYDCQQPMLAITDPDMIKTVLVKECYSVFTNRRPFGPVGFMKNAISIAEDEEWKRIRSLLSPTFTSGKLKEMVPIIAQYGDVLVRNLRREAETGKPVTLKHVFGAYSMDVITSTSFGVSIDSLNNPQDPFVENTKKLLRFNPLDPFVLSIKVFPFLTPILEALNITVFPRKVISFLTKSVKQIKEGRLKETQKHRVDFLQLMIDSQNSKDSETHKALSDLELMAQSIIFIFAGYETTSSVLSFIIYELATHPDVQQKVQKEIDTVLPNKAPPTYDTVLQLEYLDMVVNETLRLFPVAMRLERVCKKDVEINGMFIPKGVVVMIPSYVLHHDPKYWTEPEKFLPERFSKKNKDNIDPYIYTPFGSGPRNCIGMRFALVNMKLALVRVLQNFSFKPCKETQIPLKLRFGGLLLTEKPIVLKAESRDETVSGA

C1CN2CCC1CC2
inactive: Potency [1] | Potency [2] | activity (max response) [3] 2.77% | Potency [4]

O=C1CN=C(c2cccc(Br)c2)c2oc3ccccc3c2N1
inactive: Potency [1]
active: Potency [5] 7.31 µM

C[N+](C)(C)CCOC(=O)C(O)(c1ccccc1)c1ccccc1
inactive: Potency [1] | Potency [2] | Potency [5] | activity (max response) [3] -5.79% | Potency [4]

CC(C)(C)NCC(O)c1cc(Cl)c(N)c(C(F)(F)F)c1 (centres undefined)
inactive: Potency [1] | Potency [2] | Potency [5] | activity (max response) [3] 9.74% | Potency [4]

CC[N+]1(CCOC(=O)C(O)(c2ccccc2)c2ccccc2)CCCCC1
inactive: Potency [1] | Potency [2] | Potency [5] | activity (max response) [3] 4.14% | Potency [4]

O=C(O)c1ccc(=O)[nH]c1
inactive: Potency [1] | Potency [2] | Potency [5] | Potency [4]

C[C@@H]1O[C@@H](O[C@H]2C[C@@H](O)[C@]3(CO)[C@H]4[C@H](O)C[C@]5(C)[C@@H](C6=CC(=O)OC6)CC[C@]5(O)[C@@H]4CC[C@]3(O)C2)[C@H](O)[C@H](O)[C@H]1O
inactive: Potency [1]
active: Potency [2] 119 nM and 79.6 nM and 46.8 nM | Potency [5] 84.1 nM and 63.2 nM and 33.2 nM | Potency [4] 36.6 nM and 56.2 nM

CC(C)(N)Cc1ccc(Cl)cc1
inactive: Potency [1] | Potency [2] | Potency [5] | activity (max response) [3] 9.02% | Potency [4]

Cc1sc2c(c1C)C(c1ccc(Cl)cc1)=NC(CC(=O)Nc1ccc(O)cc1)c1nnc(C)n1-2 (centres undefined)
inactive: Potency [1]
active: Potency [5] 0.105 µM

C#CC(O)(C=CCl)CC (centres undefined)
inactive: Potency [1] | Potency [2] | activity (max response) [3] 7.7% | Potency [4]

C[C@H]1[C@@H]2Cc3ccc(O)cc3[C@@]1(C)CCN2C
inactive: Potency [1] | Potency [2] | activity (max response) [3] -10.9% | Potency [4]

CC(C)NC(C)C
inactive: Potency [1] | Potency [2] | activity (max response) [3] 17.3% | Potency [4]

CC(C)C(Br)C(=O)NC(N)=O (centres undefined)
inactive: Potency [1] | Potency [5] | activity (max response) [3] -7.38% | Potency [4]

OCCOc1ccccc1
inactive: Potency [1] | Potency [5] | activity (max response) [3] 8.17%

CCCCCCC(=O)CCCCCC/C=C/C[C@@H](O)[C@H](O)[C@@](N)(CO)C(=O)O
inactive: Potency [1] | Potency [5] | activity (max response) [3] -4.81% | Potency [4]

CN1C(=O)[C@@H](NC(=O)c2cc3ccccc3[nH]2)N=C(c2ccccc2)c2ccccc21
active: Potency [5] 4.22 µM
inactive: Potency [1] | activity (max response) [3] -6.85% | Potency [4]

CC(=O)Nc1cc([As](=O)(O)O)ccc1O
inactive: Potency [1] | Potency [5] | activity (max response) [3] 8.13% | Potency [4]

Nc1ccccc1C(=O)OCC(O)CO (centres undefined)
inactive: Potency [1] | Potency [5] | activity (max response) [3] 6.9%

CCC1(CC)C(=O)NC(=O)NC1=O
inactive: Potency [1] | Potency [5] | activity (max response) [3] -9.27%

CN(C(=O)Cc1ccccc1)C(CN1CCCC1)c1ccccc1 (centres undefined)
inactive: Potency [1] | Potency [5]

Sc1ccccc1Cl
inactive: Potency [1] | Potency [5]

O=[N+]([O-])c1c(Cl)c(Cl)cc(Cl)c1Cl
inactive: Potency [1] | activity (max response) [3] -0.162%

CC(C)(O)C(Cl)(Cl)Cl
inactive: Potency [1] | activity (max response) [3] 9.4%

c1ccc(N2CCNCC2)cc1
inactive: Potency [1] | Potency [5] | activity (max response) [3] 12.6% | Potency [4]

CC(C)N(CCC(C(N)=O)(c1ccccc1)c1ccccn1)C(C)C (centres undefined)
inactive: Potency [1] | Potency [5] | activity (max response) [3] 4.36% | Potency [4]
